Sampled rows, rich in hits. Any-hit rate of the full collection: about 9%.
ALDH1A1 inh: ALDH1A1 (human) enzyme inhibition | P00352 | Purified ALDH1A1, NADH fluorescence, propionaldehyde substrate | Potency, µM (highest dose often 75.3 µM), for inactives: at the top dose activity, negative = inhibition, actives largely listed as inhibitors | hit rate 7.3% among 220,000 | AID 1030; active = well fitted inhibition curve with a large enough effect, not every such curve was filed as active; inconclusive = small, poorly fitted or top-dose-only effect, or another doubt; inactive = no such curve, though single readings can be large or run the other way;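 also: plate controls were no enzyme wells and a reference inhibitor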
Target sequence (P00352 whole entry, looked up): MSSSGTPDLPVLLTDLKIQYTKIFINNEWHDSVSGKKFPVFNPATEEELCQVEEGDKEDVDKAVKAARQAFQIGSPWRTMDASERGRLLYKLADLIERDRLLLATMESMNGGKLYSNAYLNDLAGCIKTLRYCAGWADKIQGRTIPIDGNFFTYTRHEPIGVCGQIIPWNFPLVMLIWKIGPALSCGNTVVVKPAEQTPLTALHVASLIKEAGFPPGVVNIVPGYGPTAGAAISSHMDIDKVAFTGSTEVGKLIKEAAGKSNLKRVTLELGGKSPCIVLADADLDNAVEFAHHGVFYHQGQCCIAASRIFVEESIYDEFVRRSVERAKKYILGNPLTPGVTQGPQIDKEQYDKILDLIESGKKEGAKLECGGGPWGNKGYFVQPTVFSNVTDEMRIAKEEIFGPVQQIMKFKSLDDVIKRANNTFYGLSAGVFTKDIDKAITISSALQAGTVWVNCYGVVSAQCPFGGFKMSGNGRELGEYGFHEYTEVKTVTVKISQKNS
LMNA splice mod: changes lamin A minigene splicing in HeLa cells; AID 1487; Potency, µM (doses to about 46.1 µM), inactives show at the top dose ratio change, negative = inhibition, usual class: inhibitors; HeLa LMNA splicing GFP/RFP minigene ratio, 48 h; hit rate 0.01% among 200,000; active = well fitted inhibition curve with a large enough effect in the signal ratio, with a control signal flat, not every such curve was filed as active; inconclusive = small, poorly fitted or top-dose-only effect, or effect the other way, or a change in a side signal; the % refers to the signal ratio; also: % is scaled to controls: 0 for no effect and ±100 for the full control effect
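Read-out is the ratio of GFP to DsRed2 object intensity, acquired by 488 nm laser-scanning cytometry on HeLa lamin A-EGFP minigene reporter cells. Compound incubation 48 hrs at 37 °C in Opti-MEM with 2% FBS; DMSO 0.5% final.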
HTT aggregate: mutant huntingtin aggregation inhibition | PC12 HttQ103-GFP aggregates, Acumen cytometry, 40 h | Potency, µM (top dose mostly 46.1 µM), without a hit: at the top dose activity change, negative = inhibition, hits mostly inhibitors | hit rate 1.1% among 220,000 | AID 1688; also: % is scaled to controls: 0 for no effect and ±100 for the full control effect; nearly all actives have a fitted effect of over 60% in size
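Ecdysone-promoter PC12 model expressing HTT exon 1 Q103 fused to GFP, induced by tebufenozide at 100 nM final. Compounds titrated; aggregates sized 1–25 µm scored on a 488 nm laser cytometer.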
HPGD inh: HPGD (human) dehydrogenase inhibition; Potency, µM, inactives show at the top dose activity change, negative = inhibition, actives largely listed as inhibitors; P15428; AID 894; purified HPGD, NADH fluorescence kinetic, PGE2 substrate; hit rate 4.3% among 150,000; active = well fitted inhibition curve with a large enough effect, not every such curve was filed as active; inconclusive = small, poorly fitted or top-dose-only effect, or another doubt; inactive = no such curve, though single readings can be large or run the other way; also: % is scaled to controls: 0 for no effect and ±100 for the full control effect
Target sequence (P15428 whole entry, looked up): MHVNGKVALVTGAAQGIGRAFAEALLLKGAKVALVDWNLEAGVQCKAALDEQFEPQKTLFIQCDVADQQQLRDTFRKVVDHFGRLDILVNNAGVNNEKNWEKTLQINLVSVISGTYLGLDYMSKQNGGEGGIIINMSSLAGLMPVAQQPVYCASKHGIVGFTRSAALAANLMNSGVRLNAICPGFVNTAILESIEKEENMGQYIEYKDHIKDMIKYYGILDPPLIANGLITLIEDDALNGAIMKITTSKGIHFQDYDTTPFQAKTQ
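20 nM HPGD preincubated 15 min at room temperature with compound in 50 mM Tris-HCl pH 8, 0.01% Tween 20. Started with 1 mM NAD+ and 30 uM prostaglandin E2; NADH fluorescence (360/450 nm) read 5 times over 30-s intervals, last minus first.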
HTT ATP protect: protects HTT-Q103 PC12 cells, measured by ATP; AID 1471; hit rate 0.14% among 230,000; Potency, µM (top dose mostly 56.4 µM), for the others: cytoprotection (ATP increase), actives largely listed as activators; PC12 HTT-Q103 induced, cytoprotection, ATP luminescence, 40 h; also: % of control where 0% means no effect; nearly all actives have a fitted effect of over 45% in size
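Stable PC12 Q103-GFP cells in serum-supplemented, phenol red-free DMEM; induction by tebufenozide at 100 nM final; compound dose series; cell viability quantified luminescently from ATP.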
Luc counter: counter-screen: inhibitors of Kinase-Glo firefly luciferase | Kinase-Glo luciferase, ATP luminescence, 8 min | Potency, µM (top dose mostly 38.3 µM), for inactives: at the top dose activity change, negative = inhibition, actives largely listed as inhibitors | hit rate 0.28% among 200,000 | AID 1379; also: % is scaled to controls: 0 for no effect and ±100 for the full control effect; nearly all actives have a fitted effect of over 60% in size
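Luminescence was the read-out, taken after 8-minute incubation at ambient temperature. Luciferase turned over luciferin with 10 uM ATP in imidazole pH 7.2 buffer containing KCl, MgCl2, Tween 20 and BSA.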
The depositor's hits bear a star; i = inactive; u = inconclusive; x = no result shown; ! = a repeat was not active; [ ] = another dose, or the depositor's remark. Unless noted, calls follow the shape of the dose curve; as a rule, active = well fitted curve in the direction sought with a large enough effect; inconclusive = small, poorly fitted or top-dose-only effect, or another doubt; inactive = no such curve, though single readings can be large; an effect the other way counts as inactive or inconclusive. Potency is read from the fitted curve at half-maximal effect.

SMILES | ALDH1A1 inh | LMNA splice mod | HTT aggregate | HPGD inh | HTT ATP protect | Luc counter
CCOc1ccc(-n2c(N)c(-c3nc4ccccc4n3C)c3nc4ccccc4nc32)cc1 | 3% | -17% | -18% | u | -7%[10 µM] | 1%
COc1ccccc1Cn1nnc2c(=O)[nH]c(C3CCN(C(=O)c4ccc(F)cc4)CC3)nc21 | -3% | 14% | 4% | 11µM* | -15% | -1%
O=C(NCc1n[nH]c(=S)n1Cc1ccccc1)c1ccc(Cl)cc1Cl | 22µM* | x | -4% | x | u | 1%
CCOC(=O)C1CCCN(C(=S)NC2CCCCC2)C1 (stereo not given) | u | -14%[46 µM] | u | x | 17%[10 µM] | 4%
O=C(CSc1nc(C2CC2)nc2sc3c(c12)CCCC3)NCc1ccco1 | 6% | -5% | -8% | -9% | -15%[10 µM] | 0%
CCOC(=O)C1CCN(C2CC(=O)N(c3ccc(OCC)cc3)C2=O)CC1 (stereo not given) | 28µM* | u | -2% | 4% | -8%[10 µM] | 0%
CCOCC(=O)Nc1ccc(S(=O)(=O)NCCc2ccccc2)cc1 | 10µM* | u | -13% | -5% | 2% | 0%
COc1cccc(OCc2nnc(SCC(=O)N3c4ccccc4Sc4ccc(Cl)cc43)o2)c1 | 10µM* | u | -3% | -20% | -21%[10 µM] | 0%
CC(=O)c1ccc(NC(=S)NCCc2ccccn2)cc1 | -6% | 14% | 10% | -7% | x | 0%
O=C(O)c1ccccc1-c1cn2cc(Cl)ccc2n1 | -6% | x | -13% | x | -154% | u
COc1ccc(CN(C(=O)/C=C/c2ccco2)C2CCS(=O)(=O)C2)cc1 (stereo not given) | 14µM* | x | 7%[9.22 µM] | x | 8%[10 µM] | x
C/C=C(\C)CN1CCN(c2cccc(C)c2C)CC1 | 1% | 0% | 18% | u | -4% | 2%
Cc1ccccc1/C=N/NC(=O)c1sccc1C | 3% | 5% | 3% | -26% | x | 13µM*
CCN(CC)C(=O)Oc1ccc2ccccc2c1Br | -3% | x | -4% | x | -15% | 0%
COc1cc(N=Nc2c(O)c3ccccc3[nH]c2=O)c(OC)cc1N=Nc1ccccc1 | 16µM* | -5%[46 µM] | 3%[9.22 µM] | x | -6%[10 µM] | x
Cc1cc(N2CC(C)OC(C)C2)nc(C(C)C)n1 (stereo not given) | 3% | -10%[46 µM] | -9% | x | 7%[10 µM] | 0%
CC(C)Cn1c(SCC(=O)N2CCCCC2)nc2ccccc2c1=O | 22µM* | -13% | -5% | -10% | -4%[10 µM] | 1%
CCOC(=O)N1CCN(CC(O)COCc2ccc(Cl)cc2)CC1 (stereo not given) | 5% | 2% | 7% | -14% | -8% | -1%
N/C(Cc1cccc2ccccc12)=N\OC(=O)c1cccs1 | 5% | 8% | 6% | -10% | 19%[10 µM] | -1%
C=CCSc1nnc2n(CCc3ccccc3)c(=O)c3c4c(sc3n12)COC(C)(C)C4 | 5% | 6% | 3%[9.22 µM] | -4% | -9% | 1%
O=C(CCl)Nc1cccc(-c2cnc3ccccc3n2)c1 | 0.89µM* | u | 25µM* | -15% | -69% | -5%
CC(C)c1ccc(Nc2c([N+](=O)[O-])c(=O)n(C)c3ccccc23)cc1 | x | x | 4%[9.22 µM] | x | -20%[10 µM] | x
O=C(COc1ccc(Cl)cc1)N1CCN(S(=O)(=O)c2ccccc2)CC1 | u | -6% | 1% | -1% | 12% | 1%
COc1ccc(-n2nc([N+](=O)[O-])c(=NC3CCN(Cc4ccccc4)CC3)n2O)cc1 | 2% | x | -4% | x | -44% | x
Cc1cc(C)cc(NC(=O)N2CCC(CN3CCOCC3)CC2)c1 | x | 3%[46 µM] | x | x | x | x
SMILES | ALDH1A1 inh | LMNA splice mod | HTT aggregate | HPGD inh | HTT ATP protect | Luc counter
CCOc1ccc(C(=O)Nc2cc(-c3nc4ccccc4[nH]3)ccc2C)cc1[N+](=O)[O-] | u | 3% | -21% | -26% | -44% | -2%
CCC1(c2ccccc2)C(=O)NCNC1=O | 5% | u | -9% | -7% | 1.4µM*! | 1%
COc1ccc(-c2c(C)c3ccc(OCC(C)=O)cc3oc2=O)cc1 | u | u | u | x | -65% | -1%
O=C(CCNc1ccc(Cl)cc1)c1cccs1 | 3.2µM* | u | -1% | -11% | 15%[10 µM] | 1%
COc1ccc(CCNC(=O)COC(=O)c2cnc(C)cn2)cc1OC | 13µM* | 6% | 19% | 8% | 13% | -2%
Cc1ccc(-c2nc(Nc3cccc(C)c3)sc2CC(=O)O)cc1 | u | x | -12%[9.22 µM] | x | 13%[10 µM] | x
COCCN1CN(S(=O)(=O)c2ccc(Cl)cc2)c2nc3ccccc3nc21 | 24µM* | 12% | 0% | -8% | -5% | 0%
COc1ccc(S(=O)(=O)N2CCN(c3cc(-c4ccccc4)nc4ncnn34)CC2)cc1 | u | u | 13µM* | u | 4%[10 µM] | -4%
Cc1ccc(CN2CCN(C(=O)CCN3C(=O)c4ccccc4C3=O)CC2)cc1 | -7% | 6% | 15% | -3% | 2% | -12%
Cc1ccc(-n2c(C(C)n3nc(C)c([N+](=O)[O-])c3C)n[nH]c2=S)cc1 (stereo not given) | -7% | -3% | 14% | -14% | -26%[10 µM] | 1%
Nc1ccc(Sc2ccc([N+](=O)[O-])cc2)cc1 | -7% | x | 2% | x | -47% | 2%
COc1ccccc1/C=C/C(=O)NC(=S)Nc1ccc(S(=O)(=O)N(C)c2ccccc2)cc1 | 28µM* | 0% | 14% | -22% | -16% | -4%
O=C(NCc1cccs1)C1CCC(CNS(=O)(=O)c2ccccc2)CC1 (stereo not given) | 5µM* | x | 13% | x | x | 0%
NC(=O)CSc1nccn1Cc1ccccc1 | 10µM* | x | 0% | x | u | 0%
O=C(Nc1ccccc1O)c1cc(S(=O)(=O)N2CCOCC2)c(Cl)cc1Cl | 3% | u | -13% | -2% | 10% | -4%
CCN1C(=O)/C(=C/c2cc(C)n(C)c2C)SC1=Nc1ccc(OC)cc1 | 1.3µM* | 3% | -3% | -14% | -21% | 14%
Cc1cc(-c2n[nH]c(=S)n2/N=C/c2c[nH]c3ccccc23)n[nH]1 | u | x | -14%[9.22 µM] | x | -12%[10 µM] | x
Cc1ccc(S(=O)(=O)NC2CCCc3ccccc32)cc1C (stereo not given) | 10µM* | 4% | u | -21% | 11%[10 µM] | 15%
CCn1c(-c2cc(C3CC3)nc3ccccc23)n[nH]c1=S | u | 17% | u | 13µM* | x | 10%
Cc1cc(C(=O)NC2CCCCC2)c(C)n1-c1ccc(F)cc1 | 14µM* | -1% | 3% | 4.5µM* | 1%[1.9 µM] | 0%
CCC(=O)OCN1C(=O)C=CC1=O | 1µM* | x | x | u | -63%[10 µM] | -5%[7.66 µM]

Screening data from PubChem BioAssay.
